Inconclusive results are not listed. The source made the active and inactive calls. Calls follow the shape of the dose curve; as a rule, active = well fitted cell-killing curve with a large enough effect in the repeat runs (not every such curve was filed as active); inconclusive = weak or mixed curves, or effect the other way; inactive = no such curve, though single readings can be large or run the other way. Where a SMILES comes first, the peptide text is derived from it.
Experiment: qHTS assay to identify small molecule antagonists of the estrogen related receptor signaling pathway with the pleiotropic PPARgamma coactivator (PGC) from Tox21 10K library - cell viability counter screen (AID 1224840); also: nearly all actives have a fitted effect of over 40% in size
Conditions: PGC/ERR reporter cells viability, CellTiter-Fluor, 17.5 h; series mostly up to 92.4 µM; viability change, negative = cytotoxic: at the top concentration
Excerpt: National Center for Advancing Translational Sciences [NCATS]
NIH Chemical Genomics Center [NCGC]
U.S. Environmental Protection Agency [EPA]
National Institutes of Environmental Health Sciences [NIEHS]
National Toxicology Program [NTP]
U.S. Food and Drug Administration [FDA]
Estrogen related receptors (ERRs), the first orphan nuclear receptors discovered, play an important role in the control of cellular energy metabolism. ERRs are required for high-energy production in response to the environmental challenges. The pleiotropic PPARgamma coactivator (PGC) is a major partner of ERR and a key regulator in energy homeostasis. Together they have been implicated in the etiology of metabolic disorders such as Type 2 diabetes and metabolic syndrome. ERR-alpha was also identified as an adverse marker for breast cancer progression; ERR-alpha-positive tumors have a poor prognosis. To screen and to identify environmental compounds that perturb the ERR and PGC/ERR signaling pathways could provide valuable information for potential therapeutic or preventive measures in the treatment of metabolic disease. To differentiate true PGC/ERR antagonists or agonist from cytotoxic substances, the assay is multiplexed with cell viability assay.
Tox21 Assay Protocol Summary:
The PGC/ERR cells were dispensed at 2,000 cells/5 ul/well in 1536-well white plates using a Multidrop dispenser. After the assay plates were incubated at a 37 C/5% CO2 incubator for 6 hours, 23 nL of compounds dissolved in DMSO, positive and negative controls or DMSO only was transferred to the assay plate by a pin tool. The plates were incubated at 37 C for 17.5 hours. 1 ul/well of CellTiter-Fluor reagent was added into the assay plates using a Flying Reagent Dispenser. After 30-minute incubation at 37 C/5% CO2, the fluorescence intensity in the plates was measured using a ViewLux plate reader.
% is scaled to controls: 0 for no effect and ±100 for the full control effect.

SMILES	viability change, negative = cytotoxic
CC(=O)CC(=O)Nc1ccc(C)cc1C	-0.969% (inactive)
O=C1c2ccccc2C(=O)c2cc(Cl)ccc21	5.77% [at 8.39 µM] (inactive)
CC(=O)CC(=O)OC(C)(C)C	6.62% (inactive)
CCCc1ccc(O)cc1	15% (inactive)
O=C(O)c1cc2ccccc2nc1C(=O)O	1.47% (inactive)
COc1cc2c(cc1OC)C(=O)C(CC1CCN(Cc3ccccc3)CC1)C2 (stereo not given)	-1.72% [at 42.5 µM] (inactive)
CC(C)(C)NC[C@H](O)COc1cccc2c1CCCC2=O	-23.7% [at 42.5 µM] (inactive)
CCN1CCCC1CN (stereo not given)	8.95% [at 42.5 µM] (inactive)
CC(=O)N[C@@H](CO)C(=O)N[C@@H](CC(=O)O)C(=O)N[C@@H](CCCCN)C(=O)N1CCC[C@H]1C(=O)O (Ac-SDKP-OH)	10.1% [at 42.5 µM] (inactive)
CCCCCCCCCCCCCCC(=O)NC(CO)CCCCCCCCCCCCCC (stereo not given)	3.94% (inactive)
O=Cc1cc2ccccc2o1	5.58% (inactive)
O=C(Cn1ccnc1[N+](=O)[O-])NCc1ccccc1	0.311% [at 42.5 µM] (inactive)
C=CCSSCCC	-1.3% (inactive)
OC1OCCOC1O (stereo not given)	18% (inactive)
N[C@@H](Cc1ccc(O)cc1)C(=O)O	3.49% [at 8.39 µM] (inactive)
C#CCN[C@@H]1CCc2ccccc21	1.97% [at 42.5 µM] (inactive)
CC(=O)OCC(=O)Nc1cc(C#N)cc(NC(=O)COC(C)=O)c1Cl	13.7% [at 42.5 µM] (inactive)
c1ccc(B(c2ccccc2)c2ccccc2)cc1	-20.2% (inactive)
C=CC/C=C/C	-1.81% (inactive)
CCCC(=O)OC/C=C(\C)CCC=C(C)C	2.05% (inactive)

SMILES	viability change, negative = cytotoxic
CC(=O)Nc1ccc(OC(=O)c2ccccc2OC(C)=O)cc1	1.04% [at 42.5 µM] (inactive)
CC(Oc1cc(Cl)ccc1Cl)C(=O)O (stereo not given)	2.37% (inactive)
CCNC(=O)NCc1cccc(Cl)c1	-0.813% [at 42.5 µM] (inactive)
Cc1cccc(Cl)c1	2.2% (inactive)
CC1OCCC1=O (stereo not given)	3.89% (inactive)
CC(=O)OC1CCCCC1C(C)(C)C (stereo not given)	15.5% (inactive)
O=C1NC(c2ccccc2)(c2ccccc2)C(=O)N1COP(=O)(O)O	6.84% [at 42.5 µM] (inactive)
Cc1ccc(C(C)NC(=O)[C@@H](NC(=O)OC(C)C)C(C)C)cc1 (stereo not given in full)	6.33% (inactive)
CC(=O)O[C@H]1C[C@@H]2CC[C@@]1(C)C2(C)C	-2.23% (inactive)
OCCN1CCOCC1	4.13% (inactive)
CC(C)Cn1cnc2c1c(=O)n(C)c(=O)n2C	1.49% [at 42.5 µM] (inactive)
CSc1cnccn1	1.34% (inactive)
Cc1c(NC(=O)c2cccnc2)c(=O)n(-c2ccccc2)n1C	-5.21% [at 42.5 µM] (inactive)
O=C=NCC1CCCC(CN=C=O)C1 (stereo not given)	-3.13% (inactive)
C=CCCCCCCCCC(=O)OCCCC	1.05% (inactive)
CC1=C(C(=O)O)N2C(=O)[C@@H](NC(=O)[C@H](N)c3ccccc3)[C@H]2SC1	3.92% [at 42.5 µM] (inactive)
CCCSSCCC	8.01% (inactive)
O=C(O)[C@H](O)c1ccccc1	4.5% [at 42.5 µM] (inactive)
CCO[Si](CC)(OCC)OCC	5.27% (inactive)
Cn1c(=O)c2[nH]c(Br)nc2n(C)c1=O	-8.04% [at 42.5 µM] (inactive)
